These results are taken from ChEMBL document CHEMBL1157539, “Thousands of chemical starting points for antimalarial lead identification” (Nature, 2010).

Format in all cases: functional
Test [1] concerns Plasmodium falciparum. Put plainly: GSK_TCMDC: Inhibition of Plasmodium falciparum 3D7 in whole red blood cells, using parasite LDH activity as an index of growth. Test compounds present at 2uM.
For test [2], the system named is Plasmodium falciparum. Put plainly: GSK_TCMDC: Inhibition of Plasmodium falciparum Dd2 in whole red blood cells, using parasite LDH activity as an index of growth. Test compounds present at 2uM.
A further test has as its system HepG2. In words: GSK_TCMDC: Percent inhibition of human HepG2 cell line. Test compounds present at 10uM.

With `O=C(NC1CCN(Cc2ccccc2)CC1)c1cccc(-c2nc3ccc(Cl)cc3[nH]2)c1`, the values for the Inhibition in the test on Plasmodium falciparum [1], in the test with Plasmodium falciparum [2] and with HepG2 were 98%, 0% and 6%, respectively.
For `Cc1nn(-c2ccnc3cc(Cl)ccc23)c(C)c1C(=O)NCc1cc(Cl)cc(Cl)c1`, in that order: 97%, 53% and 0%.
Regarding `Cc1cnc(Nc2cccnc2)nc1Nc1ccccc1C(=O)NC(C)C`, the Inhibition is recorded as 85% with Plasmodium falciparum [1], 26% in the test with Plasmodium falciparum [2] and 9% in the test with HepG2.
For `O=C(NC1CCCC1)c1cc2c(=O)n3ccccc3nc2[nH]/c1=N/CCc1ccccc1`, in that order: 100%, 61% and 19%.
For `O=C(Nc1ccc2c(c1)CCN2C1CCN(Cc2cccc(C(F)(F)F)c2)C1)c1ccco1` (stereo not given), in that order: 95%, 92% and 4%.
For `O=C(NC1CCCc2ccccc21)[C@@H]1CCCN1C(=O)c1ccc(O)c(-c2ccc(Cl)c(Cl)c2)c1` (stereo not given in full), in that order: 99%, 99% and 0%.
Turning to `CS(=O)(=O)CCNCc1ccc(-c2ccc3ncnc(Nc4ccc(OCc5ccccc5)c(Cl)c4)c3c2)o1.Cl` [GW574783B], the Inhibition is given as 100% in the test on Plasmodium falciparum [1], 76% in the test on Plasmodium falciparum [2] and 4% in the test on HepG2.
Taken in the same sequence, the figures for `Cc1[nH]c2c(NCc3ccc(F)cc3)nccc2c1C` were 83%, 0% and 63%.
In the case of `CCCCn1c(=N)c(C(=O)NCc2cccnc2)cc2c(=O)n3cccc(C)c3nc21`, the values for the Inhibition with Plasmodium falciparum [1], in the test with Plasmodium falciparum [2] and in the test on HepG2 were 100%, 47% and 7%, respectively.
Taken in the same sequence, the figures for `CCc1cn2c3c(cc(C(=O)N[C@@H](Cc4ccccc4)[C@H](O)CNC4CCCC4)cc13)N(C)S(=O)(=O)CC2` were 100%, 99% and 6%.
For the molecule `CC(=O)Oc1cc(OCc2ccccc2)c(OC(C)=O)c(OCc2ccccc2)c1`, the Inhibition in the test with Plasmodium falciparum [1] came out at 94%; with Plasmodium falciparum [2] it was 78%; in the test on HepG2, 11%.
Taken in the same sequence, the figures for `CC(C)CN1CCN(c2nc(C#N)c3c(c2C(=S)NC2CCCCC2)CC(C)(C)OC3)CC1` were 100%, 99% and 0%.
For `Oc1cccc(/C=N/Nc2ccnc3cc(Cl)ccc23)c1`, in that order: 100%, 95% and 0%.
For `O=C(O)C(F)(F)F.c1ccc(CCNCc2cccc(-c3ccc(CNc4ccc5ncccc5c4)cc3)c2)cc1`, in that order: 93%, 27% and 43%.
Regarding `O=C(Nc1cccc(C(F)(F)F)c1)NC1CCN(c2ccnc3cc(Cl)ccc23)C1.O=C(O)C(F)(F)F` (stereo not given), the Inhibition in the test with Plasmodium falciparum [1] came to 100%; in the test with Plasmodium falciparum [2], 89%; with HepG2 it was 18%.
As for `N#Cc1cccc(Nc2nccc(NCC(O)c3cccc(C(F)(F)F)c3)n2)c1` (stereo not given), the Inhibition in the test with Plasmodium falciparum [1] is recorded as 99%; with Plasmodium falciparum [2], 84%; in the test on HepG2 it was 4%.
For `CCc1nc(N)nc(N)c1-c1ccc(C(C)C)cc1`, in that order: 92%, 0% and 3%.
Taken in the same sequence, the figures for `COc1ccc(-c2cnc(NCc3ccccc3)nc2)cc1CNC1CCN(C)CC1.O=C(O)C(F)(F)F` were 96%, 64% and 19%.
Taken in the same sequence, the figures for `CN1CCC(N(C)C(=O)C=Cc2cn(-c3ccccc3)nc2-c2cc3ccccc3o2)CC1.Cl` were 92%, 5% and 38%.
Regarding `Cc1ccc(C(=O)Nc2ccc(C)c(OC3CCN(CCC(C)C)C3)c2)cc1.O=C(O)C(F)(F)F` (stereo not given), the Inhibition stood at 99% in the test with Plasmodium falciparum [1], 53% in the test with Plasmodium falciparum [2] and 6% in the test on HepG2.
Taken in the same sequence, the figures for `CCCCCCN1CCCN(Cc2ccc(C(=O)Nc3ccc(C)c(F)c3)cc2)CC1.O=C(O)C(F)(F)F` were 92%, 58% and 47%.
For `COc1ccc2ncc(F)c(CCN3CC[C@@H](CNCc4cc(C)c5c(c4)OCCO5)C3)c2n1.Cl`, in that order: 98%, 44% and 22%.
Taken in the same sequence, the figures for `CC(Oc1ccc(Cl)cc1)C(=O)NCCC1CCN(CCCCCNC(=O)/C=C/c2ccc(Cl)c(Cl)c2)CC1` (stereo not given) were 89%, 20% and 48%.
`CCC(C)(CC)C(=O)n1ncc2c3c(N)nc(N)nc3ccc21`: the Inhibition in the test on Plasmodium falciparum [1] stood at 94%; in the test on Plasmodium falciparum [2], 6%; with HepG2 it was 73%.
For `CC1CCCCN1CCCNc1ncc2c(-c3ccc(NC(=O)Nc4cc(C(F)(F)F)ccc4F)c(F)c3)nn(C)c2n1.O=C(O)C(F)(F)F` (stereo not given), in that order: 100%, 97% and 27%.
`COCCN1CCC(N(Cc2ccc(-c3ccc(OC(F)(F)F)cc3)cc2)C(=O)Cn2c(CCc3cccc(F)c3F)cc(=O)c3ccccc32)CC1.O=C(O)C(O)C(O)C(=O)O`: the results for the Inhibition with Plasmodium falciparum [1], with Plasmodium falciparum [2] and with HepG2 were 96%, 92% and 100%, respectively.
For `O=C(/C=C/c1ccc(Cl)c(Cl)c1)N1CCC(CN2CCC(c3c[nH]c4ccncc34)CC2)CC1`, in that order: 100%, 72% and 44%.
For `COc1cc(Nc2nccc(N3CCC(NC(=O)Nc4ccc5c(c4)OCO5)C3)n2)cc(OC)c1OC` (stereo not given), in that order: 96%, 74% and 9%.
For the molecule `CS(=O)(=O)c1ccc(CNCc2ccc(-c3ccc(-c4nc5cc(C(F)(F)F)ccc5[nH]4)s3)cc2)cc1.O=C(O)C(F)(F)F`, the values for the Inhibition in the test on Plasmodium falciparum [1], with Plasmodium falciparum [2] and with HepG2 were 100%, 98% and 49%, respectively.
Taken in the same sequence, the figures for `Cl.ON=C1CCc2cc(-c3nc(-c4ccc(OCCN5CCCCC5)cc4)[nH]c3-c3ccncc3)ccc21` were 99%, 54% and 73%.

In general, Inhibition refers to the drop in the measured response relative to a control, in per cent. Read a low Inhibition as little suppression.
